Screening data as filed in PubChem BioAssay.
Sampled rows, rich in hits. Any-hit rate of the full collection: about 3.6%.
BoNT-A LC inh2: blocks Botulinum neurotoxin A light chain protease; multiplex microsphere protease substrate cleavage, flow cytometry; inhibition, % at 10 µM; 0.17% of 360,000 active; note: plate controls were buffer without enzyme for full effect and enzyme alone for no effect
Bead autofluor: flagged as autofluorescent in microsphere protease counterscreen | compound autofluorescence counterscreen, microsphere flow cytometry; active compounds read high | fluorescence intensity (concentration not given with the values) | 3.1% of 360,000 active; in the data active = fluorescence intensity above about 16000; inconclusive = no clear call, values can overlap the other calls
MazEF act: increases E. coli MazEF RNase cleavage of RNA; activation, % at 20 µM; 0.32% of 350,000 active; P0AE70; FAM/BHQ RNA-DNA oligo cleavage fluorescence, 5 h; in the data active = activation above about 50%
Target sequence (P0AE70 whole entry, looked up): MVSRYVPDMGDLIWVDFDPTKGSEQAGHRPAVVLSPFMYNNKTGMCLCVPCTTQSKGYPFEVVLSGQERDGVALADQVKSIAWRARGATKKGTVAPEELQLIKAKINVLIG
BoNT-F LC inh: BoNT F light chain protease inhibition | inhibition, % at 10 µM | 0.22% of 360,000 active | Multiplex microsphere protease cleavage assay, flow cytometry; in the data active = inhibition above about 35%, passing the limit was not always enough; inconclusive = no clear call, values can overlap the other calls; note: plate controls were buffer without enzyme for full effect and enzyme alone for no effect
Anthrax LF inh2: anthrax lethal factor protease inhibition; P15917; multiplex microsphere protease cleavage assay, LF; inhibition, % at 10 µM; 0.12% of 360,000 active; note: plate controls were buffer without enzyme for full effect and enzyme alone for no effect
Numbers without * were called inactive; i = inactive; ? = inconclusive; . = no result shown; + = active, no number. Cut-off read from the data, not from the text of the source, unless noted: active = inhibition above about 30%; inconclusive = no clear call, values can overlap the other calls; inactive = below that.

SMILES	BoNT-A LC inh2	Bead autofluor	MazEF act	BoNT-F LC inh	Anthrax LF inh2
COC(=O)CC/C(O)=C1\C(=O)CC(C)(C)CC1=Nc1ccccc1OC	0.9	2798	-9.9	-5.9	-1.6
Cc1cc2cc(C(c3nnnn3Cc3ccccc3)N3CCc4ccccc43)c(=O)[nH]c2cc1C (configuration not stated)	?	21199*	-6.5	1.5	5.3
O=C1C2(CCC13COC(c1ccc(O)cc1)OC3)COC(c1ccc(O)cc1)OC2 (configuration not stated)	0.6	22568*	2.0	-1.2	-4.6
CCOC(=O)C1=C(CC)OC(N)=C(C#N)C1c1ccc(OC)cc1OC (configuration not stated)	?	19947*	-4.3	6.9	1.1
Cc1ccc(OCC(=O)Nc2nnc(C3CCCO3)s2)c(Br)c1 (configuration not stated)	-0.4	3791	2.0	-4.1	0.6
CCOC(=O)Cc1nnc(NC(=O)c2ncn[nH]2)s1	-2.5	23312*	-8.2	-2.3	-8.3
Cc1cc(C(=O)N/N=C/c2ccco2)n[nH]1	0.3	1988	6.1	-3.0	-1.6
O=C1/C(=C/c2ccccn2)SC(=S)N1Nc1ncc(C(F)(F)F)cc1Cl	-0.6	3754	-1.0	-3.4	-0.8
O=C(NC1CCCC1)c1csc2c1CCCC2	4.7	19286*	-9.8	6.0	-1.5
Clc1ccccc1-c1nn2c(COc3ccccc3)nnc2s1	-0.4	10753	-8.6	-6.6	-2.3
Cc1ccc(CCNC(=O)C2CCCN(C(=O)N(C)C)C2)cc1 (configuration not stated)	-6.3	25529*	-2.0	-12.4	-6.2
Cc1ccc(NC(=O)CN(C)C(=O)c2cc(-c3ccccc3)nn2-c2ccccc2)cc1	-1.9	5316	-6.9	3.7	0.3
CCCSc1nc2c(c(=O)[nH]c(=O)n2C)n1Cc1ccc(C)cc1	1.1	21791*	-32.1	1.3	-2.2
Nc1nc(N)nc(-c2ccccc2)n1	0.4	3065	3.2	5.5	0.1
COC(CNC(=O)C1CC(=O)N(CCc2ccccc2)C1)OC (configuration not stated)	-1.6	20271*	3.8	-1.8	0.6
NS(=O)(=O)c1ccc(CCNC(=O)Nc2ccc(Cl)c(Cl)c2)cc1	-1.7	16607*	-5.9	-5.2	-8.5
CCc1cc(C(=O)NNC(=S)Nc2cccc(C)c2)cs1	-4.9	21356*	1.1	-6.7	0.6
O=C(Cc1csc(Nc2nc(=S)[nH]c3ccccc23)n1)NCc1ccc(Cl)cc1	-1.0	23044*	-23.6	-1.2	-0.5
O=C(CSC1=Nc2ccccc2C2CC=NN12)Nc1ccc(F)c(F)c1F (configuration not stated)	-0.1	2787	4.6	3.5	-7.1
O=C(NCc1ccc(F)cc1)c1cccc2c1C(=O)c1ccc(N3CCC(Cc4ccccc4)CC3)cc1S2(=O)=O	19.4	8272	i	23.4	33.1*
CN1CCCC1CCNC1C2CC3CC(C2)CC1C3 (configuration not stated)	-0.1	16148*	0.2	-3.2	-4.3
COC(=O)CSc1nnc(CNC(=O)c2cccc(C)c2)n1-c1ccccc1OC	?	22455*	8.4	4.6	-6.0
O=C(N/N=C/c1ccncc1)c1ccncc1	-0.3	2837	-2.4	-7.8	-2.9
CCOC(=O)c1[nH]c2ccc(Cl)cc2c1NC(=O)c1nonc1C	-1.6	23712*	-6.6	-2.4	-1.2
CC(C)C(C(=O)Nc1ccc2c(c1)OCO2)N1C(=O)c2ccccc2C1=O (configuration not stated)	?	20817*	-3.7	-0.5	-1.9
SMILES	BoNT-A LC inh2	Bead autofluor	MazEF act	BoNT-F LC inh	Anthrax LF inh2
O=C(NC1CCCc2ccccc21)C1CCN(c2nnc(-n3cccc3)s2)CC1 (configuration not stated)	-0.5	5338	-20.5	3.2	-5.4
COc1c(C(=O)Nc2ccccc2N2CCOCC2)cc2ccccc2c1Br	2.9	5801	-0.9	5.3	0.6
COc1ccc(C(=O)Nc2ccc(N3CCN(Cc4ccccc4)CC3)cc2)cc1	-0.2	4152	5.0	-7.2	2.3
Cc1cccc(CCNC(=O)c2cccc(NC3=NC4CS(=O)(=O)CC4S3)c2)c1 (configuration not stated)	0.0	6438	4.2	5.9	1.5
CCC(=O)N1CCCC1(C)C(=O)Nc1ccc2nc(C)ccc2c1 (configuration not stated)	-0.4	4128	.	-12.0	-6.3
CCOC(=O)C1(CCOc2ccccc2)CCN(Cc2ccc(F)c(OC)c2)CC1	0.3	4428	-4.1	40.3*	-18.1
COc1nc(Nc2ccc(O)cc2)nc(OC(C(F)(F)F)C(F)(F)F)n1	-0.6	16552*	3.7	-6.9	-5.3
Cc1[nH]c2ccccc2c1C1(O)C(=O)N(C(C)C)c2ccccc21 (configuration not stated)	-1.4	23898*	5.8	-7.2	-1.3
Cc1ccc(OCCN2C(=O)c3ccccc3C2=O)cc1	2.2	22823*	1.9	0.1	-1.1
CCOc1ncccc1C(=O)Nc1ccc(S(=O)(=O)Nc2cc(C)nc(C)n2)cc1	-0.3	3433	-0.3	-1.0	-0.5
O=C(Nc1ccc2oc(-c3ccncc3)nc2c1)c1cccs1	-0.3	3262	42.3	9.2	1.1
CCOc1ccc(C(=O)CCC(=O)O)cc1	0.3	10329	-10.3	-2.5	-1.4
CC(=O)Nc1nonc1-c1nc2ccccc2n1Cc1nnc(C)o1	0.7	22950*	15.8	-0.7	1.2
COc1cccc(NC(=S)N2CCN(C/C=C/c3ccccc3)CC2)c1	-1.5	22410*	-7.6	-5.8	-3.1
Cc1cccc(NC(=S)NNC(=O)CCn2nc(C)c([N+](=O)[O-])c2C)c1	2.1	15439	0.9	2.5	-1.3
COc1ccc(NC(=O)C2CCCN2S(=O)(=O)c2ccc(C)cc2)cc1 (configuration not stated)	-3.7	17367*	6.8	-2.4	-0.4
CCn1c(SCC#N)nc2c(c1=O)C1(CCCC1)Cc1ccccc1-2	-1.7	24128*	-5.3	-7.1	-0.5
CCOc1c(Cl)cc(CNCC(C)C)cc1OC	?	24375*	5.0	-7.3	-3.1
COc1cccc(-c2csc(N3CCN(C(=O)Nc4ccccc4OC)CC3)n2)c1	?	21006*	1.3	-6.6	-5.4
Cc1ccccc1NC(=O)C1c2cccc[n+]2CC(=O)N1c1c(C)cccc1C (configuration not stated)	5.7	4668	62.9*	-10.8	1.2
CCCCNC(=O)C1c2ccccc2OCC(=O)N1Cc1ccc2c(c1)OCO2 (configuration not stated)	0.4	5305	.	-7.0	-4.3
Cc1nc2c(-c3ccccc3)c(C)nn2c(C)c1CCC(=O)N1CCC2(CC1)OCCO2	?	?	-1.0	61.8*	?
O=C(O)c1ccccc1C(=O)Nc1ccc(Oc2ccccc2)cc1	0.7	5944	-4.4	5.3	3.6
Cc1ccc(C)c(CNc2ccc(S(=O)(=O)N3CCCCC3)cc2)c1	4.5	6219	-4.6	6.8	1.0
FC(F)Sc1ccc(NC(=S)NCc2ccccc2)cc1	-0.3	2134	4.8	-1.9	-2.1
CCCCOc1ccc(-c2nnn(CC(=O)NCCc3c[nH]c4ccccc34)n2)cc1	?	23887*	-11.3	-6.0	-3.1
CCC(=O)Nc1cc(-c2nn(C)c(=O)c3ccccc23)ccc1N1CCOCC1	1.5	9232	7.6	5.3	3.2
